ATXN viability – Viability Counterscreen for Primary qHTS for Inhibitors of ATXN expression. S2 cells (HEK-293 line with an ATXN2-luciferase reporter) viability, CellTiter-Fluor protease fluorescence, 24 h. Potency, µM (doses to about 56.7 µM), hits mostly cytotoxic. actives 0.49% (n = 400,000); also: potency is read from the fitted curve at half-maximal effect; nearly all actives have a fitted effect of over 40% in size
KB-3-1 cytotox – qHTS assay for MDR1-selective chemotherapeutics: Primary screen using the parental adenocarcinoma cell KB-3-1 | AID 1347075, 2019 | KB-3-1 viability, CellTiter-Glo ATP luminescence, 72 h | Potency, µM (top dose mostly 46.1 µM), usual class: cytotoxic | actives 1.4% (n = 400,000); also: potency is read from the fitted curve at half-maximal effect; % is scaled to controls: 0 for no effect and ±100 for the full control effect; nearly all actives have a fitted effect of over 60% in size
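Cytotoxicity in the drug-sensitive parental line KB-3-1 was scored as loss of CellTiter-Glo luminescence following 72 h incubation with compound. Values come from curve fitting of normalized concentration-response data.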
ATXN2 expr inh – Primary qHTS for Inhibitors of ATXN expression | HEK-293 ATXN2-luciferase reporter, luminescence, 24 h | Potency, µM (series often up to 57 µM), for the others: at the highest dose activity change, negative = inhibition, most hits filed as inhibitors | actives 0.72% (n = 360,000); also: potency is read from the fitted curve at half-maximal effect; % is scaled to controls: 0 for no effect and ±100 for the full control effect; nearly all actives have a fitted effect of over 55% in size
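qHTS (up to 57 uM final) was run with 24 h compound exposure of reporter cells at 37 °C. Each well was multiplexed: SteadyGlo luminescence measured ATXN2-luciferase expression after a fluorogenic Gly-Phe-AFC viability readout (25 uM final).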
HepG2 viability – qHTS for Inhibitors of TGF-b: Cytotox Counterscreen; Potency, µM (series often up to 46.1 µM), without a hit: top-dose activity change, negative = cytotoxicity, usual class: cytotoxic; HepG2 CAGA-GFP viability, ATP luminescence, 18 h; actives 0.76% (n = 410,000); also: potency is read from the fitted curve at half-maximal effect
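CellTiter-Glo luminescence gave cytotoxicity after 18 hours at 37 degrees C. The cells were HepG2 CAGA-GFP in 1% FBS DMEM, stimulated with 500 pg/mL TGF-beta after compound addition. %Activity was normalised to no-cell wells (complete cell-killing) and DMSO (no toxicity), and curves were fitted and classified.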
TGFb inhibitor – qHTS for Inhibitors of TGF-b | HepG2 CAGA-GFP TGF-b/SMAD3 reporter, GFP fluorescence, 18 h; TGF-beta stimulated, 500 pg/mL final | Potency, µM (titrated, usually from 46.1 µM), for the others: at the highest dose activity, negative = inhibition, usual class: inhibitors | actives 1.2% (n = 410,000) | AID 588855, 2011; also: potency is read from the fitted curve at half-maximal effect; % is scaled to controls: 0 for no effect and ±100 for the full control effect; nearly all actives have a fitted effect of over 65% in size
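TGF-beta reporter screen: HEPG2 CAGA-GFP, 1% FBS, 500 pg/mL TGF-beta final, 18 h; per-cell GFP summed per well; curves fitted and categorized by class.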
KB-V1 cytotox – qHTS assay for MDR1-selective chemotherapeutics: Primary screen using the drug-selected MDR subline cells KB-V1. actives 3.4% (n = 400,000). Potency, µM (top dose mostly 46.1 µM), usual class: cytotoxic. KB-V1 MDR cells viability, CellTiter-Glo, 72 h; also: potency is read from the fitted curve at half-maximal effect; % is scaled to controls: 0 for no effect and ±100 for the full control effect; nearly all actives have a fitted effect of over 60% in size
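Readout: CellTiter-Glo luminescence, 10 min after addition. Cells: KB-V1 MDR subline, 72 h at 37 degrees C with compound. Analysis: corrected, normalized data fitted to concentration-effect curves.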
SKNSH spheroid – qHTS of pediatric cancer cell lines to identify multiple opportunities for drug repurposing: Orthogonal 3D viability screen for SK-N-SH cells; shares compounds with ATXN2 expr inh; SK-N-SH 3D spheroid viability, PI/Hoechst imaging, 72 h; Potency, µM (top dose mostly 30.7 µM), most hits filed as inhibitors; actives 70% (n = 65)
SJGBM2 3D viab – qHTS of pediatric cancer cell lines to identify multiple opportunities for drug repurposing: Orthogonal 3D viability screen for SJ-GBM2 cells; AID 1347136, 2019; shares compounds with ATXN2 expr inh; Potency, µM (top dose mostly 30.7 µM), most hits filed as inhibitors; SJ-GBM2 3D spheroid viability, PI/Hoechst imaging, 72 h; actives 80% (n = 65)
Daoy spheroid – qHTS of pediatric cancer cell lines to identify multiple opportunities for drug repurposing: Orthogonal 3D viability screen for Daoy cells. shares compounds with ATXN2 expr inh. Daoy 3D spheroid viability, PI/Hoechst imaging, 72 h. Potency, µM (top dose mostly 30.7 µM), usual class: inhibitors. actives 50% (n = 65). AID 1347137, 2019
TC32 3D casp – qHTS of pediatric cancer cell lines to identify multiple opportunities for drug repurposing: Orthogonal 3D caspase screen for TC32 cells | shares compounds with ATXN2 expr inh | TC32 3D spheroids, caspase-3/7 fluorescence imaging, 24 h | Potency, µM (titrated, usually from 30.7 µM), usual class: inhibitors | actives 30% (n = 65) | AID 1347138, 2019
TC32 spheroid – qHTS of pediatric cancer cell lines to identify multiple opportunities for drug repurposing: Orthogonal 3D viability screen for TC32 cells; shares compounds with ATXN2 expr inh; TC32 3D spheroid viability, PI/Hoechst imaging, 72 h; Potency, µM (highest dose often 30.7 µM), hits mostly inhibitors; actives 60% (n = 65)
MG63 3D tox – qHTS of pediatric cancer cell lines to identify multiple opportunities for drug repurposing: Orthogonal 3D viability screen for MG 63 (6-TG R) cells. Potency, µM (series often up to 30.7 µM), usual class: inhibitors. MG-63 (6-TG R) 3D spheroid viability, PI/Hoechst imaging, 72 h. actives 50% (n = 65). shares compounds with ATXN2 expr inh
RD 3D tox – qHTS of pediatric cancer cell lines to identify multiple opportunities for drug repurposing: Orthogonal 3D viability screen for RD cells. shares compounds with ATXN2 expr inh. RD rhabdomyosarcoma 3D spheroid viability, PI/Hoechst imaging, 72 h. Potency, µM (series often up to 30.7 µM), hits mostly inhibitors. AID 1347141, 2019. actives 50% (n = 65)
* hit, by the source's call; ! = not confirmed by another sample; [ ] = another dose, or the depositor's remark. The list is not random: actives were taken first. Their share in the collection is about 5.9%. Calls follow the shape of the dose curve; as a rule, active = well fitted curve in the direction sought with a large enough effect; inconclusive = small, poorly fitted or top-dose-only effect, or another doubt; inactive = no such curve, though single readings can be large; an effect the other way counts as inactive or inconclusive.

For CC[N+]1(CC)CCC(OC(=O)C(O)(c2ccccc2)c2ccccc2)C1 (stereo unspecified) the results were ATXN viability inactive and ATXN2 expr inh 4%.
Screening CC(=O)N1CCCc2cc(S(=O)(=O)N3CCCC(C(=O)Nc4cccc(F)c4)C3)ccc21 (stereo unspecified) returned ATXN viability inactive, KB-3-1 cytotox inconclusive, ATXN2 expr inh 9%, HepG2 viability 2%, TGFb inhibitor inconclusive and KB-V1 cytotox inactive.
`CCOC(=O)c1c(C)n(Cc2ccccc2)c2ccc(OCC(O)Cn3nc(C)nc3C)cc12` (stereo unspecified) gave ATXN viability inactive, KB-3-1 cytotox inactive, ATXN2 expr inh inconclusive, HepG2 viability -25%, TGFb inhibitor 0% and KB-V1 cytotox inactive.
For CNC(C)Cc1ccc2c(c1)OCO2 (stereo unspecified) the results were ATXN viability inactive and ATXN2 expr inh -4%[116 µM].
Screening C[C@@H]1C[C@@H]([C@H](O)CC2CC(=O)NC(=O)C2)C(=O)[C@@H](C)C1 returned ATXN viability inconclusive, KB-3-1 cytotox 9.2µM*, ATXN2 expr inh 1.3µM*, HepG2 viability -25%, TGFb inhibitor 1µM*, KB-V1 cytotox 2.3µM*, SKNSH spheroid inconclusive, SJGBM2 3D viab 1µM*, Daoy spheroid inconclusive, TC32 3D casp inactive, TC32 spheroid inconclusive, MG63 3D tox inconclusive and RD 3D tox inconclusive.
For C[C@@H]1[C@@H]2Cc3ccc(O)cc3[C@@]1(C)CCN2CCc1ccccc1 the results were ATXN viability inactive.
Screening COc1cccc2c1C(=O)c1c(O)c3c(c(O)c1C2=O)C[C@@](O)(C(=O)CO)C[C@@H]3O[C@H]1C[C@H](N)[C@H](OC2CCCCO2)[C@H](C)O1 (stereo partly specified) returned KB-3-1 cytotox inconclusive, ATXN2 expr inh 1.5µM*, HepG2 viability -14%, TGFb inhibitor inconclusive, KB-V1 cytotox inconclusive, SKNSH spheroid 0.29µM*, SJGBM2 3D viab 0.72µM*, Daoy spheroid 1.4µM*, TC32 3D casp 1.4µM*, TC32 spheroid 1µM*, MG63 3D tox inconclusive and RD 3D tox inconclusive.
Screening CCOC(=O)[C@]12Cc3cc(OC)ccc3[C@H]1N(Cc1ccccc1)C(=O)c1ccccc12 returned ATXN viability inconclusive, KB-3-1 cytotox inconclusive, ATXN2 expr inh inconclusive, HepG2 viability -13%, TGFb inhibitor inconclusive and KB-V1 cytotox inconclusive.
Screening O[C@H]1CCCC[C@H]1N1CCC(c2ccccc2)CC1 returned ATXN viability inactive.
Screening CC(=O)/C=C/c1ccccc1 returned ATXN viability inactive, KB-3-1 cytotox inactive, ATXN2 expr inh 4%, HepG2 viability -8%, TGFb inhibitor 3% and KB-V1 cytotox inactive.
COc1cc([C@@H]2c3cc4c(cc3[C@H](O)[C@H]3COC(=O)[C@H]23)OCO4)cc(OC)c1OC was read as ATXN viability inconclusive, KB-3-1 cytotox 0.1µM*!, ATXN2 expr inh -4%, HepG2 viability -4%, TGFb inhibitor -37%, KB-V1 cytotox 0.26µM*, SKNSH spheroid 0.023µM*, SJGBM2 3D viab 0.036µM*, Daoy spheroid inconclusive, TC32 3D casp 0.057µM*, TC32 spheroid 0.057µM*, MG63 3D tox inconclusive and RD 3D tox 0.046µM*.
Screening CCc1ccc(NC(=O)c2ccc(F)c(S(=O)(=O)N3CCC4(CC3)OCCO4)c2)cc1 returned HepG2 viability -3% and TGFb inhibitor inconclusive.
For O=c1[nH]/c(=C\c2ccc(N(CCCl)CCCl)cc2)c(=O)[nH]/c1=C\c1ccc(N(CCCl)CCCl)cc1 the results were KB-3-1 cytotox inconclusive, HepG2 viability -14%, TGFb inhibitor 29% and KB-V1 cytotox inactive.
